Assay in all cases: qHTS profiling for inhibitors of Plasmodium falciparum proliferation (AID 504749); further: nearly all actives have a fitted effect of over 60% in size
What all share (settings): P. falciparum in erythrocytes, SYBR Green DNA, 72 h; series mostly up to 28.7 µM
Background: Quantitative high-throughput screening tests each substance at several concentrations.

For one assay, the system named is CP335. The procedure, abridged: (§1)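 Fluorescence of SYBR Green-bound parasite DNA, read at 485/535 nm, served as the growth measure. Infected erythrocytes were cultured with compound 72 h; artemisinin (0.29 uM) and DMSO wells defined the normalization range.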
Another assay deals with DFO2036. The procedure, abridged: as §1
The next assay has as its system DIV14. In a few lines: as §1
Another assay deals with DIV30. In a few lines:
as §1

The next assay concerns Dd2. In a few lines:
as §1

In the next assay the test system is ECU. The procedure, abridged:
as §1

Another assay relates to FAB9. The procedure, abridged: as §1
In a further assay the test system is GB4. The procedure, abridged:
as §1

The test system of a further assay is HB3. In a few lines:
as §1

The test system of another assay is DIV17. In a few lines:
as §1

Inconclusive results are not listed. The source made the active and inactive calls. The call rests on the fitted dose curve; in most records, active means well fitted inhibition curve with a large enough effect; inconclusive means small, poorly fitted or top-dose-only effect; inactive means flat fitted curve, though single readings scatter.

23 compounds from PubChem BioAssay (NCATS) can be followed below.
Potency means the concentration at half of the fitted maximal effect.

Turning to `O=C(O)CCC/C=C\C[C@@H]1[C@@H](/C=C/[C@@H](O)COc2cccc(Cl)c2)[C@H](O)C[C@@H]1O`, the Potency entry in the assay with CP335, with DFO2036, with DIV14, with DIV30, in the assay on Dd2 and in the assay with ECU was “inactive” each time. In addition, the Potency result in the assay with FAB9, in the assay with GB4 and with HB3 was “inactive” in each case.
As to `C[C@H]1O[C@@H](O[C@H]2[C@@H](O)C[C@H](O[C@H]3[C@@H](O)C[C@H](O[C@H]4CC[C@@]5(C)[C@H](CC[C@@H]6[C@@H]5C[C@@H](O)[C@]5(C)[C@@H](C7=CC(=O)OC7)CC[C@]65O)C4)O[C@@H]3C)O[C@@H]2C)C[C@H](O)[C@@H]1O`, the Potency result in the assay with CP335, in the assay on DFO2036, with DIV17, with DIV30, in the assay on Dd2 and in the assay on ECU was “inactive” each time. In addition, the Potency entry with FAB9, with GB4 and in the assay on HB3 was “inactive” in each case.
With `C[C@]12CC[C@@H]3c4ccc(OC(=O)c5ccccc5)cc4CC[C@H]3[C@@H]1CC[C@@H]2O`, the Potency in the assay on CP335 is 12 µM (active). Also, the Potency result in the assay on DFO2036, in the assay with DIV14, in the assay on DIV17, with DIV30, with ECU and in the assay with FAB9 was “inactive” throughout. Moreover, the Potency entry in the assay with GB4 and in the assay on HB3 was “inactive” throughout.
As to `Cc1ccc(C(C)(C)c2ccc(C)cc2)cc1`, the Potency result in the assay on CP335, in the assay with DFO2036, in the assay on DIV17, in the assay with DIV30, in the assay with Dd2 and in the assay on ECU was “inactive” throughout. The Potency entry with FAB9, in the assay on GB4 and with HB3 was “inactive” throughout.
As to `CC(CCc1ccc(O)cc1)NCC(O)c1ccc(O)cc1` (configuration not stated), the Potency result in the assay on CP335, in the assay with DFO2036, in the assay on DIV17, in the assay with DIV30, in the assay on Dd2 and in the assay on ECU was “inactive” in each case. Besides, the Potency entry in the assay on FAB9, in the assay with GB4 and with HB3 was “inactive” throughout.
With `O=C(O)Cc1nn(Cc2ccc(Br)cc2F)c(=O)c2ccccc12`, the Potency result in the assay on CP335, in the assay on DFO2036, in the assay on DIV14, in the assay with DIV17, in the assay with DIV30 and with Dd2 was “inactive” in each case. The Potency entry in the assay with ECU, in the assay with FAB9, in the assay with GB4 and in the assay with HB3 was “inactive” each time.
With `CO/N=C(/C(=O)N[C@@H]1C(=O)N2C(C(=O)O)=C(COC(N)=O)CS[C@H]12)c1ccco1`, the Potency result in the assay with CP335, in the assay on DFO2036, with DIV14, in the assay on DIV30, in the assay on Dd2 and with ECU was “inactive” throughout. Also, the Potency entry in the assay on FAB9 is “inactive”.
Turning to `O=C(O)c1cc(N=Nc2ccc(O)c(C(=O)O)c2)ccc1O`, the Potency entry in the assay on CP335, with DFO2036, in the assay on DIV17, in the assay on DIV30, in the assay with Dd2 and with ECU was “inactive” in each case. Also, the Potency entry in the assay on FAB9, in the assay on GB4 and in the assay with HB3 was “inactive” throughout.
As to `CCCCCCCCCCCCCCCCCCCCCC(=O)Nc1ccn([C@@H]2O[C@H](CO)[C@@H](O)[C@@H]2O)c(=O)n1`, the Potency entry with CP335, in the assay on DFO2036, in the assay with DIV14, in the assay on DIV17, in the assay with DIV30 and in the assay with Dd2 was “inactive” throughout. In addition, the Potency result in the assay on ECU, in the assay with FAB9 and in the assay on HB3 was “inactive” throughout.
For `O=C(O)CC/C=C\CC[C@@H]1[C@@H](N2CCCCC2)[C@@H](O)C[C@@H]1OCc1ccc(-c2ccccc2)cc1`, the Potency result with CP335, with DFO2036, in the assay on DIV14, in the assay on DIV30, in the assay on Dd2 and with ECU was “inactive” each time. In addition, the Potency result in the assay with FAB9, in the assay on GB4 and in the assay on HB3 was “inactive” each time.
As for `FC(F)(F)C(F)(F)C(F)(F)C(F)(F)C(F)(F)F`, the Potency result in the assay on CP335, with DFO2036, in the assay with DIV17, in the assay on DIV30, in the assay with Dd2 and with ECU was “inactive” throughout. Moreover, the Potency entry in the assay on FAB9, with GB4 and in the assay on HB3 was “inactive” throughout.
For `CCN(CC)CCOc1ccccc1OC`, the Potency result in the assay with CP335, with DFO2036, with DIV14, with DIV17, with DIV30 and in the assay on Dd2 was “inactive” in each case. In addition, the Potency entry in the assay with ECU, in the assay with FAB9 and in the assay on HB3 was “inactive” each time.
As for `O=[N+]([O-])c1c(Cl)cccc1-c1c[nH]cc1Cl`, the Potency entry in the assay on CP335, with DFO2036, in the assay on DIV17, with DIV30, with Dd2 and in the assay on ECU was “inactive” throughout. For the same compound, the Potency entry with FAB9, with GB4 and with HB3 was “inactive” in each case.
As for `FC(F)OC(Cl)C(F)(F)F` (configuration not stated), the Potency result in the assay on CP335, in the assay with DFO2036, in the assay with DIV14, with DIV30, in the assay on Dd2 and in the assay with ECU was “inactive” throughout. Also, the Potency result in the assay with FAB9, in the assay with GB4 and in the assay with HB3 was “inactive” throughout.
In the case of `O=C(OCc1ccccc1)c1cccnc1`, the Potency result in the assay with CP335, with DFO2036, with DIV17, in the assay on DIV30, in the assay on Dd2 and with ECU was “inactive” throughout. In addition, the Potency entry in the assay on FAB9, in the assay on GB4 and with HB3 was “inactive” each time.
`CCOc1ccc(NC(=S)Nc2ccc(OCC)cc2)cc1`: the Potency entry with CP335, in the assay with DFO2036, in the assay with DIV14, in the assay on DIV17, with DIV30 and in the assay with Dd2 was “inactive” each time. Also, the Potency entry in the assay with ECU, in the assay on FAB9, in the assay with GB4 and in the assay with HB3 was “inactive” in each case.
As for `CC1CCCCN1CCCOC(=O)c1ccccc1` (configuration not stated), the Potency result in the assay with CP335, with DFO2036, in the assay on DIV14, in the assay on DIV17, in the assay on DIV30 and in the assay on Dd2 was “inactive” in each case. The Potency entry in the assay on ECU, in the assay on FAB9 and in the assay with HB3 was “inactive” each time.
As for `Cc1cc(C)c(NC(=O)C[C@H](CC(=O)O)c2cccc3ccccc23)c(C(=O)N2CCC3(CCCC3)CC2)c1`, the Potency result in the assay on CP335, in the assay with DFO2036, with DIV14, with DIV17, in the assay with DIV30 and with ECU was “inactive” in each case. Also, the Potency entry in the assay on FAB9, in the assay on GB4 and with HB3 was “inactive” in each case.
Consider `COc1ccc(-c2noc(CC(=O)O)c2-c2ccc(OC)cc2)cc1`, for which the Potency entry with CP335, in the assay on DFO2036, in the assay with DIV14, in the assay with DIV17, in the assay with DIV30 and in the assay with Dd2 was “inactive” in each case. The Potency result in the assay with ECU, with FAB9 and in the assay with HB3 was “inactive” throughout.
Regarding `NC(=S)N=Nc1ccc(NN=C(N)N)cc1`, the Potency in the assay on CP335 was 8.49 µM (active); with DFO2036, 5.01 µM (active); in the assay with DIV14, 6.01 µM (active); in the assay on DIV17 it was 7.57 µM (active); in the assay with DIV30 it was 9.53 µM (active); with Dd2, 2.51 µM (active). Further, the Potency in the assay on FAB9 was 11.2 µM (active); in the assay with GB4 it was 6.75 µM (active); with HB3, 5.62 µM (active).
In the case of `CC(C)CCCCCCc1ccc(O)cc1`, the Potency result in the assay with CP335, with DFO2036, with DIV14, in the assay on DIV17, in the assay on DIV30 and in the assay on Dd2 was “inactive” in each case. For the same compound, the Potency result in the assay with FAB9, in the assay with GB4 and in the assay on HB3 was “inactive” in each case.
With `Cc1cccc(C)c1NC(=O)C1CCCCN1C` (configuration not stated), the Potency result in the assay with CP335, in the assay with DFO2036, in the assay with DIV14, with DIV17, with DIV30 and in the assay on Dd2 was “inactive” throughout. Besides, the Potency entry in the assay on ECU, in the assay with FAB9 and with HB3 was “inactive” in each case.
For `Cc1cc2nc3c(=O)[nH]c(=O)nc-3n(C[C@H](O)[C@H](O)[C@H](O)COP(=O)(O)OP(=O)(O)OC[C@H]3O[C@@H](n4cnc5c(N)ncnc54)[C@H](O)[C@@H]3O)c2cc1C`, the Potency result in the assay with CP335, with DFO2036, in the assay on DIV14, in the assay on DIV17, in the assay on Dd2 and in the assay with ECU was “inactive” throughout. Besides, the Potency entry in the assay with FAB9, in the assay with GB4 and in the assay on HB3 was “inactive” in each case.
